In PubChem BioAssay:
Calls of active or inactive are those of the source. Unless noted, the rule behind the calls is not given here.

What was measured:
[1] = compound effects on lung adenocarcinoma cell viability – A549, calcein-AM fluorescence, 48 h, basal, profiling panel (AID 1162); conditions: higher = more signal; note: test concentration not given here
[2] = compound effects on differentiated 3T3-L1 adipocyte viability – cell-based, 3T3-L1 adipocytes, calcein-AM fluorescence, 48 h, basal, profiling panel (AID 1163); conditions: 3T3-L1 adipocytes viability, higher = more signal; note: test concentration not given here
[3] = compound effects on hepatocellular carcinoma cell viability – HepG2, calcein-AM fluorescence, 48 h, basal, profiling panel (AID 1164); conditions: higher = more signal; note: test concentration not given here
[4] = compound effects on multiple myeloma cell viability – MM1S, calcein-AM fluorescence, 48 h, basal, profiling panel (AID 1165); conditions: higher = more signal; note: test concentration not given here
[5] = calcein-AM signal in unstimulated myeloma cells – cell-based, calcein-AM fluorescence, 48 h, PK04 Diversity Set, profiling panel (AID 1166); conditions: RPMI8226 myeloma viability, higher = more signal;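 note: cells grown under basal conditions without added stimulus; test concentration not given here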
[6] = JC-1 mitochondrial signal, unstimulated HepG2 cells – cell-based, JC-1 fluorescence, 24 h, 100 nL compound, profiling panel (AID 1167); conditions: HepG2 mitochondrial potential, higher = more signal; note: test concentration not given here
[7] = JC-1 mitochondrial signal, unstimulated adipocytes – cell-based, JC-1 fluorescence, 3T3-L1 adipocytes, 24 h, 100 nL compound, profiling panel (AID 1168); conditions: JC-1 mitochondrial fluorescence, higher = more signal, called active from +8 up or from −8 down; note: test concentration not given here
[8] = JC-1 mitochondrial signal, unstimulated myeloma cells – cell-based, JC-1 fluorescence, RPMI8226, 24 h, 100 nL compound, profiling panel (AID 1169); conditions: JC-1 mitochondrial potential fluorescence, higher = more signal; note: test concentration not given here
[9] = JC-1 mitochondrial signal, unstimulated MM1S myeloma – cell-based, JC-1 fluorescence, 24 h, 100 nL compound, profiling panel (AID 1170); conditions: MM1S mitochondrial potential, higher = more signal; note: test concentration not given here
[10] = resazurin metabolic signal in A549 cells – cell-based, resazurin fluorescence, 24 h, PK04 Diversity Set, profiling panel (AID 1171); conditions: A549 viability, higher = more signal, called active from +8 up or from −8 down; note: test concentration not given here
[11] = resazurin metabolic signal in HepG2 cells – cell-based, resazurin fluorescence, 24 h, PK04 Diversity Set, profiling panel (AID 1172); conditions: HepG2 viability, higher = more signal; note: test concentration not given here
[12] = budding yeast growth changes without added modifier – OD600, strain BY4716, 24 h, basal condition, primary screen (AID 1173); conditions: S. cerevisiae BY4716 growth, OD600, 24 h; higher = more signal, called active from +8 up or from −8 down
[13] = viability profiling in MM1S myeloma cells – cell-based, resazurin fluorescence, basal, 24 h, PK04 Diversity Set, profiling panel (AID 1174); conditions: higher = more signal, called active from +8 up or from −8 down; note: test concentration not given here
[14] = target: Dihydroorotate dehydrogenase (quinone), mitochondrial (Plasmodium falciparum (isolate 3D7)) (UniProt Q08210); experiment: inhibition of P. falciparum DHODH – biochemical, C-terminal His tag, absorbance 600 nm, primary screen (AID 1175); conditions: PfDHODH enzyme, DCIP absorbance 600 nm; higher = more signal, called active from +8 up or from −8 down;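 note: recombinant parasite enzyme with a five histidine tag at its C terminus; test concentration not given here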
Dihydroorotate dehydrogenase (quinone), mitochondrial (Plasmodium falciparum (isolate 3D7)), sequence (Q08210 whole entry, looked up): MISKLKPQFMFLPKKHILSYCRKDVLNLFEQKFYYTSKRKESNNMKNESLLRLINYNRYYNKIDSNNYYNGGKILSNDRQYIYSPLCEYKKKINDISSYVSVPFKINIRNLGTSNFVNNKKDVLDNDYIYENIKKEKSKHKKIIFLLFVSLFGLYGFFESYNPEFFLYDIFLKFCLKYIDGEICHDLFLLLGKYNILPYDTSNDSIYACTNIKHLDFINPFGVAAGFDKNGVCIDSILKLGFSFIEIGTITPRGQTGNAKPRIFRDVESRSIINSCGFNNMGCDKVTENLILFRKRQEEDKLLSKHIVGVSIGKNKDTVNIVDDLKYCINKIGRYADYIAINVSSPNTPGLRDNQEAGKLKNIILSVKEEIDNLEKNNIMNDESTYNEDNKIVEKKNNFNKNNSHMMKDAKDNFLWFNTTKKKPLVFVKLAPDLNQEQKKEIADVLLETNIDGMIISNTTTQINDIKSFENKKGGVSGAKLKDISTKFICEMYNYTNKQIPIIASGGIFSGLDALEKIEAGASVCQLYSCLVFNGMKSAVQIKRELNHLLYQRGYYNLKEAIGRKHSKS

[15] = inhibition of PAO1 biofilm formation – strain PAO1, LB-PBS medium, absorbance 600 nm, primary screen (AID 1176); note: test concentration not given here; conditions: P. aeruginosa PAO1 growth/biofilm, A600, 12 h; higher = more signal
[16] = growth modulation of vineyard yeast isolate – strain RM11-1a, OD600, basal, 24 h, primary screen (AID 1177);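 note: cultures grown under basal conditions with no added stressor; test concentration not given here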; conditions: S. cerevisiae RM11-1a growth, OD600, 24 h; higher = more signal, called active from +8 up or from −8 down
[17] = growth of efflux-deficient E. coli DRC39 – strain DRC39, OD650, 24 h, E. coli filamentation inducers, primary screen (AID 1178);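 note: growth measured as culture turbidity by optical density at 650 nm; test concentration not given here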; conditions: E. coli DRC39 acrAB, higher = more signal, called active from +8 up or from −8 down
[18] = growth of efflux-deficient E. coli DRC39 – strain DRC39, OD650, 48 h, E. coli filamentation inducers, primary screen (AID 1179);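 note: screen aims at cell division blockers that make cells filament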; conditions: E. coli DRC39 delta-acrAB growth, higher = more signal, called active from +8 up or from −8 down
[19] = viability profiling in RPMI8226 myeloma cells – cell-based, resazurin fluorescence, basal, 24 h, PK04 Diversity Set, profiling panel (AID 1180); conditions: higher = more signal;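 note: RPMI8826 multiple myeloma cell line at 5000 cells per well; test concentration not given here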
[20] = target: E3 ubiquitin-protein ligase XIAP (Homo sapiens) (UniProt P98170); experiment: small molecules binding XIAP protein – biophysical, small-molecule microarray, fluorescence 635 nm, primary screen (AID 1181); conditions: higher = more signal;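 note: score merges 667 nm emission and signal to noise over triplicate slides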
E3 ubiquitin-protein ligase XIAP (Homo sapiens), sequence (P98170 whole entry, looked up): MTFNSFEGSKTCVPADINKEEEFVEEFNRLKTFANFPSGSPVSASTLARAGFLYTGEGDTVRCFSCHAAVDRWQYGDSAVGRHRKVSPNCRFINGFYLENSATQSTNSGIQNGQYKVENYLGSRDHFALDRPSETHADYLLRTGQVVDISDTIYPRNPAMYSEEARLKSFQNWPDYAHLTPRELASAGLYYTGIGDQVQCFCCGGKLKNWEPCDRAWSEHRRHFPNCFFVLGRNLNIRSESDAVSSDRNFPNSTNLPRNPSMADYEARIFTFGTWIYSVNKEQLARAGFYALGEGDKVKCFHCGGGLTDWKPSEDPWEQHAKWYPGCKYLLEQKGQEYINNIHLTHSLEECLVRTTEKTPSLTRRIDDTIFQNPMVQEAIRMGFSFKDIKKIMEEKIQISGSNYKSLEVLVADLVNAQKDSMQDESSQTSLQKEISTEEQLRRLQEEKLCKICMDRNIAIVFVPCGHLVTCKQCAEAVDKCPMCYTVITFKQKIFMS

SMILES	z-score [1]	z-score [2]	z-score [3]	z-score [4]	z-score [5]	z-score [6]	z-score [7]	z-score [8]	z-score [9]	z-score [10]	z-score [11]	z-score [12]	z-score [13]	composite z-score [14]	z-score [15]	z-score [16]	z-score [17]	z-score [18]	z-score [19]	composite z-score [20]
COc1ccc([Si](C)(C)[C@@H]2[C@@H](CCO)O[C@]3(C(=O)N(Cc4cccc(N5CCCCC5=O)c4)c4ccccc43)[C@H]2C)cc1	-0.86	0.161	-1.7	-2.75	-1.65	-1.94	0.128 (inactive)	-1.02	-1.43	-0.55 (inactive)	-0.994	0.697 (inactive)	-1.93 (inactive)	-1.75 (inactive)	0.225 (inactive)	5.19 (inactive)	0.318 (inactive)	0.244 (inactive)	-0.439	0.0623
CC(C)(C)OC(=O)CC[C@@]1(C(=O)NCC(O)CO)N=C(c2ccc(OCCCO)cc2)O[C@@H]1c1ccccc1 (stereo not given in full)	-0.0139	-1.09	1.92	-0.607	-0.0321	1.93	-0.144 (inactive)	-0.0607	-0.844	-0.387 (inactive)	0.38	-0.205 (inactive)	-0.542 (inactive)	-0.73 (inactive)	0.671 (inactive)	0.0191 (inactive)	-0.529 (inactive)	0.108 (inactive)	-0.397	0.0785
Cc1ccc(C(C)CC(O)C2C=CC3C(=O)NC(=O)C3N2Nc2ccccn2)o1 (stereo not given)	0.378	-0.671	1.37	-0.333	0.635	0.117	-0.0169 (inactive)	-0.263	-0.408	-0.793 (inactive)	-0.668	0.258 (inactive)	-1.19 (inactive)	0.936 (inactive)	1.04 (inactive)	0.735 (inactive)	0.168 (inactive)	0.215 (inactive)	-0.355	-0.127
O=C1O[C@H](c2ccccc2)[C@H](c2ccccc2)N2[C@H]1[C@@H](C(=O)N1CCCCCCC1)[C@]1(C(=O)Nc3ccc(C#CC4=CCCCC4)cc31)[C@H]2c1ccc(O)cc1	-0.674	1.01	-0.0827	-0.181	-0.773	-1.28	0.634 (inactive)	-0.179	-1.28	0.327 (inactive)	0.693	-0.63 (inactive)	-0.693 (inactive)	-0.744 (inactive)	0.485 (inactive)	-0.668 (inactive)	-0.182 (inactive)	-1.53 (inactive)	-0.0437	3.33
[N-]=[N+]=NCc1ccccc1C[C@]1(C(=O)NCc2ccccc2)COC(c2ccc(OCCCO)cc2)=N1	-2.45	-0.679	-3.8	-3.38	-4.32	0.762	0.768 (inactive)	-0.891	-2.3	-1.42 (inactive)	-1.89	1.55 (inactive)	-5.64 (inactive)	1.1 (inactive)	0.385 (inactive)	3.06 (inactive)	1.45 (inactive)	0.376 (inactive)	-4.15	0.488
C=CCNC(=O)[C@@H]1[C@H]2C(=O)O[C@H](c3ccccc3)[C@H](c3ccccc3)N2[C@H](c2ccccc2OCCO)[C@@]12C(=O)N(C(=O)OCCOC)c1ccc(C#CCC(C(=O)OC)C(=O)OC)cc12	0.136	-0.609	-0.592	-0.794	-1.57	0.408	0.618 (inactive)	-0.802	-1.35	1.31 (inactive)	0.865	2.2 (inactive)	-1.69 (inactive)	-2.24 (inactive)	3.54 (inactive)	1.62 (inactive)	0.275 (inactive)	-0.418 (inactive)	-0.11	0.666
CC(C)NC(=O)[C@@H]1c2ccccc2C(=O)N(C2CCCCC2)[C@H]1c1ccc(CO)cc1	0.699	-0.209	0.581	-0.594	-2.04	1.54	-0.656 (inactive)	-0.811	0.103	1.08 (inactive)	-0.208	-0.63 (inactive)	-0.569 (inactive)	-0.131 (inactive)	0.36 (inactive)	0.052 (inactive)	0.126 (inactive)	-0.0549 (inactive)	-0.374	0.0124
C=CCN1C(=O)[C@@]2(O[C@@H](CCO)[C@H]([Si](C)(C)c3ccc(OC)cc3)[C@H]2C)c2cc(NC(C)=O)ccc21	0.103	-0.213	-0.411	-1.36	-1.56	-0.96	-0.296 (inactive)	-0.484	-0.722	-1.17 (inactive)	-0.865	-1.47 (inactive)	-1.6 (inactive)	-1.13 (inactive)	-0.188 (inactive)	1.48 (inactive)	0.166 (inactive)	0.121 (inactive)	-1.43	0.436
O=C1OCC=C[C@H]2OC34C=CCN(Cc5ccccc5)C(=O)[C@H]3N(CCCO)C(=O)[C@@H]4[C@@H]12 (stereo not given in full)	-0.518	0.676	-1.28	0.772	0.0919	0.0708	-0.0748 (inactive)	0.242	0.252	-0.196 (inactive)	0.0395	-0.616 (inactive)	-0.0608 (inactive)	-1.55 (inactive)	-0.0963 (inactive)	0.242 (inactive)	-0.658 (inactive)	0.122 (inactive)	-0.0906	0.643
COC(=O)c1c(CC[C@@H](CO)NC(=O)Nc2ncn[nH]2)oc(C(=O)Cc2ccccc2)c1C(=O)OC	-0.0782	-0.927	-0.314	0.226	0.343	-0.808	0.765 (inactive)	0.0444	-0.286	0.199 (inactive)	0.172	-0.62 (inactive)	0.059 (inactive)	0.593 (inactive)	0.55 (inactive)	-0.382 (inactive)	0.536 (inactive)	0.434 (inactive)	0.36	-0.0952
COc1ccc([Si](C)(C)[C@H]2[C@H](CCO)O[C@@]3(C(=O)N(Cc4ccccc4)c4ccc(N5C(=O)COc6ccccc65)cc43)[C@@H]2C)cc1	-0.831	0.281	-3.01	-3	-3.25	-0.111	1.46 (inactive)	-0.855	-1.47	-1.74 (inactive)	-0.981	0.0662 (inactive)	-2.72 (inactive)	0.0861 (inactive)	1.31 (inactive)	3.06 (inactive)	1.2 (inactive)	0.433 (inactive)	-3.14	-0.0622
C=CC[C@@]1(C(=O)NCCN2CCOCC2)N=C(c2ccc(OCCCO)cc2)O[C@@H]1c1ccccc1CN=[N+]=[N-]	-0.0982	1.56	0.88	-2.94	-1.03	1.86	-0.224 (inactive)	-0.129	-0.029	-0.468 (inactive)	-0.0014	-1.4 (inactive)	0.331 (inactive)	0.45 (inactive)	0.466 (inactive)	-0.425 (inactive)	0.677 (inactive)	-0.498 (inactive)	-0.354	0.272
COc1c(C)cc(-c2cc3c(c(-c4ccccc4)n2)[Si](C(C)C)(C(C)C)O[C@H]3c2ccccc2)cc1C	-0.77	-0.11	-0.0094	-0.521	-1.98	-1.21	-1 (inactive)	-0.016	-0.198	-0.0824 (inactive)	-0.315	-0.0888 (inactive)	-0.477 (inactive)	-1.21 (inactive)	0.161 (inactive)	-1.33 (inactive)	-0.102 (inactive)	-0.446 (inactive)	-0.327	-0.0186
C=C(CCCC)C(=O)CC[C@H](OC(C)=O)c1ccc(CO)o1	-0.0395	1.87	-0.576	-1.65	-0.0314	0.299	1.14 (inactive)	0.0658	0.376	-0.485 (inactive)	-0.658	-0.948 (inactive)	0.982 (inactive)	-1.66 (inactive)	-0.0221 (inactive)	0.285 (inactive)	0.668 (inactive)	-0.968 (inactive)	0.496	0.343
CCOC(=O)C[C@H]1[C@H](OC(=O)c2ccc(C(=O)c3ccccc3)cc2)[C@@H](NC(=O)c2ccc3ccccc3n2)c2cc(OCCCO)ccc2N1C(=O)c1ccc2ccccc2n1	0.602	-0.402	0.674	-0.367	-0.0521	1.24	1.63 (inactive)	-0.0794	0.215	1.04 (inactive)	0.44	-0.0495 (inactive)	0.433 (inactive)	0.681 (inactive)	0.808 (inactive)	0.081 (inactive)	0.322 (inactive)	0.388 (inactive)	0.416	-0.0525
CCOC(=O)C1=C[C@@H](C(C)(C)C)N(S(=O)(=O)c2ccc(C)cc2)[C@H]1c1ccc(Cl)c(Cl)c1	-0.292	-0.257	-1.36	-0.266	-0.986	4.44	-1.66 (inactive)	-0.981	-1.33	-2.26 (inactive)	-0.331	1.63 (inactive)	-1.01 (inactive)	0.89 (inactive)	0.546 (inactive)	1.26 (inactive)	-0.723 (inactive)	-0.398 (inactive)	-2.92	-0.0351
CC(C)C(O)C1C=CC2C(=O)N(C)C(=O)C2N1N1CCCCC1 (stereo not given)	0.553	-0.0255	-0.306	-0.602	-1.34	-0.778	-0.307 (inactive)	0.643	-0.189	-0.153 (inactive)	-0.401	0.717 (inactive)	-0.82 (inactive)	-0.0607 (inactive)	0.916 (inactive)	0.0471 (inactive)	-0.754 (inactive)	-0.837 (inactive)	-0.323	-0.0448
CN(C)CCCC[C@@H]1NC(=O)[C@@H]2C[C@H](C(=O)NCCCCCCN)[C@H](c3ccc(O)cc3)N2C1=O	-0.215	0.958	-0.544	0.405	0.483	-1.36	-0.0708 (inactive)	0.576	0.213	0.291 (inactive)	-1.14	0.531 (inactive)	0.427 (inactive)	-2.06 (inactive)	0.643 (inactive)	0.793 (inactive)	0.254 (inactive)	-0.234 (inactive)	0.109	-0.157
